# According to PubChem BioAssay AID687014 (The Scripps Research Institute Molecular Screening Center, 2013):
# Hit rate of the full screen: of about 370,000 compounds, about 6,800 (1.8%) were called active.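 The calls were made as follows: active = activation above a cutoff set at the mean of all screened compounds plus 3 SD (cut at about 10% in these data); inactive = the rest.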 The full list was thinned out, with actives kept by preference.
# Test system: Nuclear hormone receptor DAF-12 (Heterodera glycines), GAL4 fusion
# Experiment: hgDAF-12 GAL4 fusion reporter activation – cell-based, luminescence, HEK293, UAS-luciferase, primary screen (AID 687014);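 also: 0% = DMSO wells and 100% = sodium butyrate wells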
# Settings: HEK293 GAL4-hgDAF12 UAS-luciferase reporter, agonist luminescence; at 6.8 µM; active compounds read high; normalized to butyrate control
row,Structure (SMILES),activation
1,CNC(=O)C1CCN(S(=O)(=O)c2c(C)noc2/C=C/c2cccc(C)c2)CC1,1.09% (inactive)
2,O=C(CSc1nc2ccccc2s1)NN=Cc1ccc(O)cc1O,-1.39% (inactive)
3,Cc1nn2c3cc(N4CCOCC4)ccc3nc2c2ccccc12,11.4% (active)
4,Cc1nn(-c2ccc([N+](=O)[O-])cc2)c(N)c1-c1ccccc1,16.8% (active)
5,CCOc1ccc(NC(=O)C2CCCN(C(=O)Nc3ccccc3)C2)cc1 (stereo not drawn),1.89% (inactive)
6,CCOc1ccc(S(=O)(=O)NCC2CCCO2)cc1 (stereo not drawn),-0.13% (inactive)
7,CC(=O)Nc1nc2ncccn2c1-c1ccc(C(F)(F)F)cc1,0.34% (inactive)
8,O=C(NC1CCCC1)C(c1ccccn1)N(C(=O)c1csnn1)C1CCCC1 (stereo not drawn),-0.77% (inactive)
9,Oc1ccc(/C=C/c2c(F)cccc2F)c2cccnc12,-6.27% (inactive)
10,COCC(=O)N[C@@H]1C[C@@H]2O[C@@H](CO)CC[C@@H]2O[C@@H]1CCc1ccc(-c2ccccc2)cc1,2.02% (inactive)
11,COc1cc2c(cc1OC)/C(=C/C(=O)c1ccc(NC(C)=O)cc1)NCC2,0.96% (inactive)
12,O=C(c1c[nH]c2ccccc12)N1CCC(Oc2cccnc2)CC1,4.09% (inactive)
13,C#CCN(C[C@@H]1[C@@H](OC(=O)NC2CC2)[C@@H](OC(=O)NC2CC2)Cn2c(=O)ccc(=O)n21)S(=O)(=O)c1ccc(C)cc1,-1.94% (inactive)
14,Cc1ccc(/C=N/NC(=O)COc2ccccc2-c2ccccc2)cc1,-6.53% (inactive)
15,Cc1ccc(-c2nc3ccc(Br)cn3c2Cc2ccccc2C(F)(F)F)cc1,12.4% (active)
16,Cc1ccc(S(=O)(=O)NCCC(=O)Nc2cccc(S(N)(=O)=O)c2)cc1C,1.82% (inactive)
17,c1csc(-c2nnc(SCc3nc4ccccc4[nH]3)o2)c1,-0.48% (inactive)
18,CC1(c2nnc(-c3ccncc3)o2)CC(c2cccnc2)=NO1 (stereo not drawn),3.68% (inactive)
19,O=C(Nc1cccc(F)c1)NC1CCCc2ccccc21 (stereo not drawn),-1.37% (inactive)
20,CC(C)CNc1cccc2c1S(=O)(=O)N[C@H](CC(C)C)CO2,3.06% (inactive)

row,Structure (SMILES),activation
1,O=C1C(=O)N(Cc2ccc(-c3ccsc3)cc2)c2ccc(OC(F)(F)F)cc21,-4.58% (inactive)
2,COc1ccc(-c2onc(C)c2-c2ccc3c(c2)OCCO3)c(O)c1,-2.49% (inactive)
3,COC(=O)c1ccc(CSc2nnc(NC(C)C)s2)cc1,-0.67% (inactive)
4,COc1ccc(-c2cc3ncccc3cn2)cc1,14.3% (active)
5,COc1ccc(C(=O)N/N=C(\C)CC(=O)Nc2ccc(Cl)cn2)cc1,0.32% (inactive)
6,CC(=O)Nc1cccc(C(=O)OCN2C(=O)c3ccccc3C2=O)c1,-0.37% (inactive)
7,O=C(c1ccccc1)c1ccc(-c2ccccc2C(=O)NC2CCCCN(Cc3ccc(Cl)cc3)C2=O)cc1 (stereo not drawn),3.48% (inactive)
8,CCN(CC)S(=O)(=O)c1cc(C(=O)Nc2ccccn2)ccc1C,12.3% (active)
9,C[C@@H](NC(=O)c1ccccc1OCC(=O)Nc1ccc(I)cc1)C(=O)N(C)Cc1ccccc1,-2.59% (inactive)
10,CCOC(=O)C1=C(C)NC2=C(C(=O)CC(C)(C)C2)C1c1ccc2c(c1)OCO2 (stereo not drawn),-2.39% (inactive)
11,CN(C)c1ccc(/C=N/NC(=O)c2ccc(Cn3cc(Br)cn3)o2)cc1,5.9% (inactive)
12,Cc1cc(O)c(NC(=O)c2ccc(C)c([N+](=O)[O-])c2)cc1C,14.1% (active)
13,CC(C)[C@@H](C)/C=C/[C@@H](C)[C@H]1CC[C@@H]2[C@]1(C)CCC1[C@]23C=C[C@]2(C[C@@H](O)CC[C@]12C)N(c1ccc([N+](=O)[O-])cn1)O3 (stereo partly drawn),0.26% (inactive)
14,CC(=O)c1cccc(NC(=O)Nc2ccc(C)cc2)c1,11.1% (active)
15,NC1=NN(c2cccc(C(=O)O)c2)C(=O)C1,0.87% (inactive)
16,COC(=O)C1=C(C)N(Cc2cccc(C(F)(F)F)c2)C(=NCc2cccc(C(F)(F)F)c2)NC1c1ccccc1C(F)(F)F (stereo not drawn),0.13% (inactive)
17,S=c1[nH]nc(Nc2ccccc2)s1,-0.56% (inactive)
18,COc1ccc(/C=C2/CCCc3ccccc3C2=O)cc1,16.7% (active)
19,CC1CN(C(=S)Nc2ccc(S(N)(=O)=O)cc2)CC(C)O1 (stereo not drawn),0.5% (inactive)
20,Cc1ccc2nc(-c3ccc(SCC(=O)Nc4cc(C)on4)nc3)[nH]c2c1,15.3% (active)

row,Structure (SMILES),activation
1,CCCCn1nnnc1C(c1cc2ccccc2o1)N(C)Cc1ccc(Cl)c(Cl)c1 (stereo not drawn),4.88% (inactive)
2,CC(c1ccc(N)cc1)c1cn(C)c2ccccc12 (stereo not drawn),-1.36% (inactive)
3,COc1cc(/C=C(\C#N)c2nc3c(s2)CC(C)CC3)ccc1O (stereo not drawn),13.1% (active)
4,COc1ccc(CN2CCCC(C(=O)c3ccc(Cl)cc3)C2)cc1Cn1cncn1 (stereo not drawn),-0.88% (inactive)
5,Cn1c(=NC(=O)c2cnccn2)sc2ccccc21,9.34% (inactive)
6,O=C(NCC1CC1)c1onc(CSc2ccccc2)c1C(=O)NCC1CC1,1.09% (inactive)
7,O=C(NCCc1ccc(F)cc1)c1n[nH]c2ccccc12,4.51% (inactive)
8,COc1cccc(-c2nc(CS(=O)(=O)CC(=O)NCCc3ccc(OC)c(OC)c3)c(C)o2)c1,0.2% (inactive)
9,O=C(CSc1nc2ccccc2o1)N/N=C/c1ccccc1C(=O)O,1.68% (inactive)
10,Cc1cc2c(=O)n(CC(=O)NCC(=O)Nc3ccc(C(C)C)cc3)cnc2s1,1.17% (inactive)
11,COc1ccc(-n2c(SCC(=O)Nc3ccc4cn[nH]c4c3)nnc2-c2cccnc2)cc1,-0.21% (inactive)
12,CC(OC(=O)Cc1ccc(F)cc1)C(=O)N1CCc2ccccc21 (stereo not drawn),0.83% (inactive)
13,COc1ccc(CNS(=O)(=O)c2cc(Br)ccc2Br)cc1,1.03% (inactive)
14,O=C(CSc1nc2ccccc2s1)N=Nc1c(O)[nH]c2ccccc12,-2.84% (inactive)
15,COCC(=O)N1CCCC(C(=O)c2ccc(C(F)(F)F)cc2)C1 (stereo not drawn),-2.29% (inactive)
16,O=[N+]([O-])c1ccc2oc(-c3cccc(O)c3)nc2c1,19.1% (active)
17,COc1ccc(C(=O)OCCN(C)C2CN(Cc3cn(Cc4cccc(C)c4)nn3)S(=O)(=O)C2)cc1OC (stereo not drawn),0.81% (inactive)
18,O=S1(=O)c2c(cccc2N2CCCC2)O[C@H](COCc2ccccc2)CN1C1CC1,-1.8% (inactive)
